The list is a sample of the results.
Vaccinia_inh – Vaccinia orthopox stage-specific inhibition | Vaccinia-infected cells, mCherry/Venus stage reporter fluorescence; stronger effect = lower value | activity change (mCherry), % (concentration not given with the values) | actives 0.01% (n = 89,000) | AID 1053133; in the data active = activity change below about -37%, passing the limit was not always enough; tested in A549 cells
Numbers without * were called inactive.

SMILES Vaccinia_inh
Cc1cc(C(=O)Nc2cccc3c2O[C@H](CN(C)C(=O)Nc2ccc(F)cc2)[C@@H](C)CN([C@H](C)CO)C3=O)n(C)n1 12
CN(C)C(=O)c1ccc(-c2cccc(-c3nc(C(=O)NCc4ccccc4)cc4c3[C@@H](CCO)N([S@](=O)C(C)(C)C)C4)c2)cc1 -15
O=C(Nc1ccc(C(F)(F)F)cc1)Nc1ccc2c(c1)[C@H]1C[C@H](CC(=O)N3CCc4ccccc4C3)O[C@@H](CO)[C@H]1O2 -15
CCC(=O)N1C[C@H](C)[C@@H](OC)CN(C)C(=O)c2ccc(NC(=O)CC(F)(F)F)cc2OC[C@@H]1C 13
CN(C)C(=O)c1ccc(-c2ccccc2[C@@H]2[C@H](C#N)N(C(=O)C3CCCCC3)[C@H]2CO)cc1 7
C[C@H]1CN([C@@H](C)CO)C(=O)Cc2cc(NC(=O)c3ccncc3)ccc2O[C@@H]1CN(C)C(=O)NC1CCCCC1 -11
COCC(=O)N(C)C[C@@H]1[C@@H](c2ccccc2)[C@H](CO)N1C(=O)NC(C)C 25
C[C@H](CO)N1C[C@H](C)[C@@H](CN(C)Cc2ccccc2)Oc2cc(C#C[C@@H](C)O)ccc2S1(=O)=O -16
C[C@H](CO)N1C[C@H](C)[C@H](CN(C)Cc2ccccc2)Oc2ccc(NC(=O)NC3CCCCC3)cc2C1=O 0
CN(C)CC#Cc1ccc([C@@H]2[C@H]3CN(C(=O)c4ccccc4)CC(=O)N3[C@H]2CO)cc1 12
C[C@@H]1CN([C@@H](C)CO)S(=O)(=O)c2ccc(C#Cc3ccncc3)cc2O[C@H]1CN(C)S(=O)(=O)c1ccc(F)cc1 -29
C[C@H]1CN([C@@H](C)CO)S(=O)(=O)c2ccc(C#CC(C)(C)O)cc2O[C@H]1CN(C)C(=O)CN(C)C 46
COc1ccc(NC(=O)Nc2ccc3c(c2)CC(=O)N([C@@H](C)CO)C[C@H](C)[C@@H](CN(C)S(=O)(=O)c2ccc(Cl)cc2)O3)cc1 -1
CC(C)[C@H](C)NC(=O)N(C)C[C@H]1OCc2ccccc2-c2ccccc2C(=O)N([C@H](C)CO)C[C@H]1C 13
COc1cccc(NC(=O)N[C@H]2C=C[C@H](CC(=O)NCc3ccncn3)O[C@H]2CO)c1 -1
COc1ccc(S(=O)(=O)N(C)C[C@H]2Oc3ncc(Br)cc3C(=O)N([C@@H](C)CO)C[C@@H]2C)cc1 0

From PubChem
